A selection: hits, their analogues and other compounds. The true share with any hit is near 19%.
TDP1 cell CPT: DT40-hTDP1 cell growth loss with CPT; chicken DT40 Tdp1-/-;hTDP1 cells + 20 nM CPT, ATP luminescence, 48 h; AID 686979; hit rate 12% among 420,000; Potency, µM (series often up to 46.2 µM), without a hit: at the highest dose activity change, negative = growth inhibition, hits mostly inhibitors; also: potency is read from the fitted curve at half-maximal effect; nearly all actives have a fitted effect of over 55% in size
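Chicken DT40 Tdp1-/- cells complemented with human TDP1, 400 cells/well, exposed to compounds plus 20 nM camptothecin for at least 48 h at 37 C; viability read as ATP content by CellTiter-Glo luminescence.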
DT40 TDP1 no CPT: qHTS for Inhibitors of human tyrosyl-DNA phosphodiesterase 1 (TDP1): qHTS in cells in absence of CPT | hit rate 15% among 420,000 | DT40 Tdp1-/- hTDP1 cells, no CPT, ATP luminescence, 48 h | Potency, µM (top dose mostly 46.2 µM), inactives show at the top dose activity change, negative = growth inhibition, most hits filed as inhibitors; also: potency is read from the fitted curve at half-maximal effect; nearly all actives have a fitted effect of over 55% in size
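Chicken DT40 Tdp1-/- cells complemented with human TDP1, screened without camptothecin (DMSO vehicle only), 400 cells/well. Compounds pin-transferred, cells incubated at 37 °C for at least 48 hr. Growth read as ATP-dependent luminescence (CellTiter-Glo, 30 min at RT).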
IL1B secr inh: inflammasome signaling inhibition, IL-1 beta readout | activity change, % at 57.5 µM | AID 743279 | hit rate 4.7% among 360,000 | THP-1 LPS/ATP IL-1B secretion, AlphaLISA, 16 h; hits give low values; in the data active = activity change below about -50%; inconclusive = mostly about -30% to -49%
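Secreted IL-1B measured by AlphaLISA bead assay after 16 h compound exposure of THP-1 cells; compounds (final up to 57.5 uM) added 1 h before LPS (250 ng/mL) and ATP (1.25 mM) stimulation; lower signal means less secretion.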
HT1080 IDH1KD tx: kills HT-1080 cells with IDH1 knockdown; HT-1080 IDH1 knockdown viability, ATP luminescence, 48 h; Potency, µM (series often up to 46.1 µM), without a hit: at the highest dose activity, negative = toxicity, hits mostly cytotoxic; hit rate 2% among 360,000;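 also: potency is read from the fitted curve at half-maximal effect; 0% = DMSO wells and -100% = cell-free medium wells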
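In this qHTS, HT-1080 cells depleted of IDH1 are exposed for 48 h at 37 °C to compound titrations. Toxicity is scored from CellTiter-Glo luminescence, with DMSO as full viability and medium alone as none.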
HT1080NT lethal: kills 2HG-producing HT-1080-NT fibrosarcoma cells. HT-1080-NT fibrosarcoma viability, CellTiter-Glo ATP luminescence, 48 h. AID 686970. hit rate 1.6% among 360,000. Potency, µM (series often up to 46.1 µM), for inactives: at the highest dose activity, negative = less viability, actives largely listed as cytotoxic;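 also: NT is the 2HG producing partner of a matched IDH1 knockdown line; potency is read from the fitted curve at half-maximal effect; 0% = DMSO-treated cells and -100% = media-only wells without cells; nearly all actives have a fitted effect of over 55% in size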
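Viability of the 2HG-overproducing fibrosarcoma line after 48 hours of compound exposure at 37 degrees C was determined by luminescence with CellTiter-Glo, and concentration-effect curves were then fitted and categorized.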
The depositor's hits bear a star; ? = inconclusive; / = no result given. Unless noted, calls follow the shape of the dose curve; as a rule, active = well fitted curve in the direction sought with a large enough effect; inconclusive = small, poorly fitted or top-dose-only effect, or another doubt; inactive = no such curve, though single readings can be large; an effect the other way counts as inactive or inconclusive. Unless noted, % is scaled to controls: 0 for no effect and ±100 for the full control effect.

SMILES	TDP1 cell CPT	DT40 TDP1 no CPT	IL1B secr inh	HT1080 IDH1KD tx	HT1080NT lethal
COc1cccc(-n2nnc3c(=O)n(Cc4ccccc4F)cnc32)c1	-26%	-18%	-17	16%	6%
CCC(C)[C@H](NC(=O)N1CCn2c1nc1ccccc12)C(=O)NCC1CCCO1 (stereo partly drawn)	-14%	14%	-19	-3%	0%
Cc1cccc(-c2nc3c(c(SCC(=O)N(C)C)n2)CCCC3)c1	?	16µM*	0	16%	7%
CC(C(=O)N1CCc2ccccc21)N1CCN(Cc2ccccc2)CC1 (stereo not drawn)	-27%	?	-4	0%	1%
Cc1ccc(S(=O)(=O)Nc2ccccc2N2CCOCC2)cc1	21µM*	?	64	18µM*	21µM*
CCCn1c(=N)n(CC(O)COc2cccc(C)c2)c2ccccc21 (stereo not drawn)	16µM*	15µM*	?	?	-18%
CN(C)C1=NC[C@H](Cc2ccccc2)N1CC1CCCC1	15µM*	23µM*	10	-9%	-6%
O=C(Nc1c(-c2ccccc2)nc2sccn12)c1ccccc1	?	?	-1	-2%	12%
N#CC(c1ccc(N)cc1)C(CC(=O)c1ccccc1)c1ccccc1 (stereo not drawn)	?	29µM*	-16	1%	1%
CCCN(CC1CC1)C(=S)Nc1ccc(Oc2ccccc2)cc1	?	16µM*	29	-7%	-16%
Cc1c(C(=O)NCc2ccc3c(c2)OCO3)oc2ccc(S(=O)(=O)N3CCC(C)CC3)cc12	15µM*	15µM*	78	-25%	-3%
CC1(Cc2ccc(Cl)s2)C(=O)Nc2c(Cl)ccc(Cl)c21 (stereo not drawn)	?	?	25	?	?
CCN(CC)CCCNC(=O)C1CCN(S(=O)(=O)CC)CC1	-3%	-6%	/	/	/
Cc1ccc(S(=O)(=O)Nc2ccc(N3CCCCC3)cc2)cc1	?	?	5	-12%	-12%
COc1ccc2c(CC(=O)OCC(=O)Nc3cccc(C)c3)coc2c1	2%	24%	3	6%	11%
Cn1cnc([N+](=O)[O-])c1Sc1nc(N)nc2c1ncn2C1OC(CO)C(O)C1O (stereo not drawn)	?	?	-19	1.3µM*	1.3µM*
CC(=O)N1CCc2cc(CNS(=O)(=O)c3ccccc3C(F)(F)F)ccc21	-2%	0%	/	/	/
CC(C)c1nc(SCC(=O)N2CCCCC2)c2c(=O)n(C)c(=O)n(C)c2n1	?	?	19	7%	0%
CCOC(=O)c1ccc(NC(=O)CCc2nc(-c3cccc(C)c3)no2)cc1	?	16µM*	?	-21%	-13%
CN(Cc1ccccc1)C(=O)c1ccc(NC(=O)Cc2cccc(NC(=O)C3CCCN(C(=O)C4CCCCC4)C3)c2)cc1 (stereo not drawn)	?	?	19	3%	3%
CC(=O)Nc1ccccc1	-8%	2%	-8	16%	15%
CCC[N+](CC#Cc1ccccc1)(CCC)CC(=O)OCC	-18%	-23%	23	-7%	-5%
COc1cccc(CNc2ncnc3onc(C)c23)c1	13µM*	9.2µM*	/	/	/
COc1ccc2c(c1)C(=O)[C@H](O)[C@@H](c1ccc(OC)c(Br)c1)O2	?	?	26	?	-21%
CCOC(=O)[C@]12CCC=C1N(Cc1cccc3ccccc13)C(=O)[C@H](CC(=O)NCCCCc1ccccc1)C2	23µM*	16µM*	-70*	-19%	-18%

From PubChem
